Measurements published in PubChem BioAssay (NCATS).
Results filed as inconclusive are left out. Calls of active or inactive are those of the source. Calls follow the shape of the dose curve; as a rule, active = well fitted inhibition curve with a large enough effect; inconclusive = small, poorly fitted or top-dose-only effect; inactive = flat fitted curve, though single readings scatter.

Legend:
Assay in all cases: qHTS profiling for inhibitors of Plasmodium falciparum proliferation (AID 504749); also: nearly all actives have a fitted effect of over 60% in size
Settings in all cases: P. falciparum in erythrocytes, SYBR Green DNA, 72 h; series mostly up to 28.7 µM
DIV14 = system: DIV14
In short: (§1)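 SYBR Green fluorescence of parasite DNA, read after lysis and overnight dark incubation, measured growth over 72 h in erythrocyte culture at 0.3% parasitemia and 2.5% hematocrit. Data normalised to DMSO and 0.29 uM artemisinin, with plate-drift correction.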

DIV17 = system: DIV17
In short: as §1

DIV30 = system: DIV30
In short: as §1

Dd2 = system: Dd2
In short: as §1

ECU = system: ECU
In short: as §1

FAB9 = system: FAB9
In short: as §1

GB4 = system: GB4
In short: as §1

HB3 = system: HB3
In short: as §1

ICS = system: ICS
In short: as §1

JCK = system: JCK
In short: as §1

N140 = system: N140
In short: as §1

P94_40 = system: P94_40
In short: as §1

PAD = system: PAD
In short: as §1

PC15 = system: PC15
In short: as §1

PC26 = system: PC26
In short: as §1

PC49 = system: PC49
In short: as §1

SC27B = system: SC27B
In short: as §1

TAB109 = system: TAB109
In short: as §1

TAB113 = system: TAB113
In short: as §1

P93_24 = system: P93_24
In short: as §1

Measured: outcome

CCOC(=O)C(CCc1ccccc1)NC(C)C(=O)N1Cc2ccccc2CC1C(=O)O (centres undefined)
inactive: DIV14 | DIV17 | DIV30 | Dd2 | ECU | FAB9 | GB4 | HB3 | ICS | JCK | N140 | P94_40 | PAD | PC15 | PC26 | PC49 | SC27B | TAB109 | TAB113

CCc1cccc2c3c([nH]c12)[C@@](CC)(CC(=O)O)OCC3
inactive: DIV14 | DIV17 | DIV30 | Dd2 | ECU | FAB9 | GB4 | HB3 | ICS | JCK | N140 | P93_24 | P94_40 | PAD | PC15 | PC26 | PC49 | SC27B | TAB109 | TAB113
